Measurements reported in PubChem BioAssay.
Active and inactive are the calls of the source. Unless noted, no rule for the calls is given here.

Key:
[1] = compounds binding Alexa647 anti-His antibody – biochemical, small-molecule microarray, 635 nm fluorescence, artefact control for SMM control protein annotation, primary screen (AID 1128); conditions: higher = more signal;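 also: score merges feature fluorescence with signal-to-noise for each printed compound spot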
[2] = system: Human papillomavirus type 1a E7 protein (residues 1-88); test: HPV1a E7 small-molecule binders, primary screen, biochemical, small-molecule microarray, residues 1-88, 635 nm (AID 1129); conditions: small-molecule microarray binding, fluorescence 635 nm; higher = more signal
[3] = target: Focal adhesion kinase 1 (Homo sapiens) (UniProt Q05397); test: PTK2 protein binding on printed compound slides – biochemical, small-molecule microarray, 635/667 nm fluorescence, BSA, DTT, primary screen (AID 1130); conditions: 635 nm fluorescence, higher = more signal;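 also: composite of spot emission at 667 nm and signal to noise over triplicate slides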
[4] = system: Fibrinogen (Alexa647-labelled); test: Alexa647-fibrinogen binding to printed small molecules – biochemical, small-molecule microarray, 635/667 nm fluorescence, artefact control for SMM control-protein annotation, profiling panel (AID 1131); conditions: fibrinogen-A647 binding fluorescence, higher = more signal;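 also: z-score merges 667 nm fluorescence with per-spot signal-to-noise over triplicate slides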
[5] = target: Follistatin (Homo sapiens) (UniProt P19883); test: FST protein binding to printed compounds – biochemical, small-molecule microarray, 635/667 nm fluorescence, primary screen (AID 1132); conditions: 635 nm fluorescence, higher = more signal
[6] = target: Fibroblast growth factor 2 (Homo sapiens) (UniProt P09038); test: basic fibroblast growth factor binding to printed compounds – biochemical, small-molecule microarray, 635/667 nm fluorescence, primary screen (AID 1133); conditions: FGF2, fluorescence 635/667, higher = more signal
[7] = JC-1 mitochondrial potential readout, lung cancer cells – cell-based, A549, JC-1 fluorescence, basal, 24 h, 100 nL, profiling panel (AID 1138); conditions: higher = more signal;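 also: A549 lung adenocarcinoma cells under basal conditions with no added stimulus; test concentration not given here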
Lefty1 = Lefty1 protein binding to printed compounds – biochemical, small-molecule microarray, 635/667 nm fluorescence, primary screen (AID 1139); conditions: fluorescence 635/667, higher = more signal
[8] = system: wheat germ agglutinin (Triticum aestivum), Alexa647-labelled; test: Alexa647-WGA lectin binding to printed small molecules – biochemical, small-molecule microarray, 635/667 nm fluorescence, artefact control for SMM control-protein annotation, profiling panel (AID 1140); conditions: WGA-A647 binding, 635 nm fluorescence, higher = more signal;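 also: score merges 667 nm feature emission with signal to noise over triplicate slides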
[9] = target: Luciferin 4-monooxygenase (Photinus pyralis) (UniProt P08659); test: inhibition of purified Photinus pyralis luciferase – biochemical, luminescence, purified enzyme, 2006 set, primary screen (AID 1141); conditions: purified firefly luciferase, SteadyGlo luminescence, 30 min; higher = more signal, called active from +8 up or from −8 down;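 also: cell-free assay with purified firefly luciferase at 100 ng per well in PBS; test concentration not given here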
[10] = system: Wnt5a (protein binding on small-molecule microarray); test: small molecules binding Wnt5a protein – biophysical, small-molecule microarray, 635/667 nm fluorescence, primary screen (AID 1142); conditions: 635 nm fluorescence, higher = more signal;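 also: fluorescence read at 667 nm with signal to noise per printed feature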
[11] = ATP-based viability of Huh7 replicon cells – cell-based, CellTiter-Glo luminescence, basal, 48 h, cytotoxicity control for HCV replication inhibitor project, primary screen (AID 1143); conditions: higher = more signal, called active from +8 up or from −8 down;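 also: Huh7 hepatoma cells carrying a hepatitis C replication reporter with no stimulus; test concentration not given here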
[12] = Pseudomonas biofilm growth suppression – PAO1 strain, BacTiter-Glo luminescence, LB-PBS, primary screen (AID 1144); conditions: P. aeruginosa PAO1 biofilm, 12 h, higher = more signal
[13] = basal CRE-LacZ reporter activity in PC12 – cell-based, unstimulated, primary screen (AID 1145); conditions: no forskolin, luminescence, 4.5 h, higher = more signal, called active from +8 up or from −8 down
[14] = forskolin-driven CRE-LacZ activity in PC12 – cell-based, CRE-LacZ reporter, forskolin-stimulated, primary screen (AID 1146); conditions: luminescence, 4.5 h, higher = more signal, called active from +8 up or from −8 down;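 also: PC12 cells with 6xCRE LacZ reporter stimulated by forskolin 10 µM; beta-galactosidase reporter signal reflecting CREB driven transcription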
[15] = target: Streptavidin (Streptomyces avidinii) (UniProt P22629); test: compounds binding control protein streptavidin – biophysical, small-molecule microarray, 635/667 nm fluorescence, artefact control for SMM compound annotation, primary screen (AID 1147); conditions: higher = more signal;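 also: signal reflects streptavidin binding to arrayed compounds as a control protein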
[16] = probe aInhba binding on compound microarray – biochemical, small-molecule microarray, 635/667 nm fluorescence, primary screen (AID 1148); conditions: higher = more signal;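 also: score merges 667nm spot fluorescence with signal-to-noise for antibody binding to printed compounds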
Torsin-1A (Homo sapiens) [17] = target: Torsin-1A (Homo sapiens) (UniProt O14656); test: TOR1A wild-type binding on microarray – cell lysate, small-molecule microarray, lysate, 635/667 nm, primary screen (AID 1149); conditions: COS7 hTOR1A-WT lysate, 635 nm fluorescence, higher = more signal
Torsin-1A (Homo sapiens) [18] = target: Torsin-1A (Homo sapiens) (UniProt O14656); test: torsin A mutant lysate binding on microarrays – cell lysate, small-molecule microarray, COS7 lysate, 635/667 nm fluorescence, primary screen (AID 1150); conditions: COS7 hTOR1A mutant lysate, 635 nm fluorescence, higher = more signal;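 also: score pools 667 nm emission and signal to noise measuring lysate protein binding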
[19] = system: Sonic hedgehog protein (Shh); test: Sonic hedgehog microarray binding compounds – biochemical, small-molecule microarray, 635/667 nm fluorescence, primary screen (AID 1151); conditions: 635 nm fluorescence, higher = more signal;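 also: Shh protein binding to compounds spotted on small-molecule microarray slides; score combines spot fluorescence intensity with signal-to-noise across triplicate slides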

Focal adhesion kinase 1 (Homo sapiens), sequence (Q05397 whole entry, looked up): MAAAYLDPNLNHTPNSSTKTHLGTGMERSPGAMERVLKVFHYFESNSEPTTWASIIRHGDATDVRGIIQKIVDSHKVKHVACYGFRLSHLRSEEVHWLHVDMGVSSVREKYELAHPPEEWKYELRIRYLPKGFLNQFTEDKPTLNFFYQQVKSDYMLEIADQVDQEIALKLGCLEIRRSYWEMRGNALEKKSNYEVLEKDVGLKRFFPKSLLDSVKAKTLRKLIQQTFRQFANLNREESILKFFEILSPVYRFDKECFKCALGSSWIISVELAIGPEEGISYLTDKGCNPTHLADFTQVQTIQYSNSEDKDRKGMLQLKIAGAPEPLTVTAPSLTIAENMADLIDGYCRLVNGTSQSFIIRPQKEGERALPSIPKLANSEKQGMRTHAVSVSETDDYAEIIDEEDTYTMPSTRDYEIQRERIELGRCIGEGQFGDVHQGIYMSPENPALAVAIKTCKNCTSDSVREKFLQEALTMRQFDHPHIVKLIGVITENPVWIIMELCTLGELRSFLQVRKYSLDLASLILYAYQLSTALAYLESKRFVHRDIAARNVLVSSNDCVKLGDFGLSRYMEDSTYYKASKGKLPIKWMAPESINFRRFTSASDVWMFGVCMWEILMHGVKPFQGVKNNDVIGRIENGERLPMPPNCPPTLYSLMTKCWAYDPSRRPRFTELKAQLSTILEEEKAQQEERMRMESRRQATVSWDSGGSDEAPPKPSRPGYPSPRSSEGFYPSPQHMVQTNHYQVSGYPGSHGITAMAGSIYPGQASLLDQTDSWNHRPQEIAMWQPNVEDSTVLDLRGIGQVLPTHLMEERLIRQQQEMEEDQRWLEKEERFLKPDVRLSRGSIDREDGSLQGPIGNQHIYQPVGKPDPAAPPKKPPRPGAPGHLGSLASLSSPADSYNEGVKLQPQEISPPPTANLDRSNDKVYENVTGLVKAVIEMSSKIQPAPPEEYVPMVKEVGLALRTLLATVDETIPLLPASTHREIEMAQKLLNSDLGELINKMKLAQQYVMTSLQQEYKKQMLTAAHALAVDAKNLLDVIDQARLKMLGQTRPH
Streptavidin (Streptomyces avidinii), sequence (P22629 whole entry, looked up): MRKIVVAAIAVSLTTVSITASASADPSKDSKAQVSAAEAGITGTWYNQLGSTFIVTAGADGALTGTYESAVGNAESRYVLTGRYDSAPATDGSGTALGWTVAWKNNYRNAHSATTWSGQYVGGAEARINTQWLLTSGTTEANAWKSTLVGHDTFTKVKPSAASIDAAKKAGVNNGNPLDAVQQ
Torsin-1A (Homo sapiens), sequence (O14656 whole entry, looked up): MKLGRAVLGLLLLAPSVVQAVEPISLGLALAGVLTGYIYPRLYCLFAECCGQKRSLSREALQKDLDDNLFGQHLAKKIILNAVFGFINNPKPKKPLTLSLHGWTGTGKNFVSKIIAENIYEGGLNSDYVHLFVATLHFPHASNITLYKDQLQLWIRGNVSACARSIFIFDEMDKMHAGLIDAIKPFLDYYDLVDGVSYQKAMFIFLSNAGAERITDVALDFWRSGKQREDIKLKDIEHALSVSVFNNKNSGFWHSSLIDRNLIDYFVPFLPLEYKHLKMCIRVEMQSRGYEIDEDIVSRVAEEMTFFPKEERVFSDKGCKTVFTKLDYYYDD
Fibroblast growth factor 2 (Homo sapiens), sequence (P09038 whole entry, looked up): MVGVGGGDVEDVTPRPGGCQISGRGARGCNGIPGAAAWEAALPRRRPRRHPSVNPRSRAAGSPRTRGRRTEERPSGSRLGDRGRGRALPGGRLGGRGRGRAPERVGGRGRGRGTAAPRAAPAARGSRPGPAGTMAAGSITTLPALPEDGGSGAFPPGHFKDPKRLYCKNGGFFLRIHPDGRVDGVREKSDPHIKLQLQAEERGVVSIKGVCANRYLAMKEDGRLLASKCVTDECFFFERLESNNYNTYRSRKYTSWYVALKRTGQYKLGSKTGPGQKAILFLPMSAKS
Follistatin (Homo sapiens), sequence (P19883 whole entry, looked up): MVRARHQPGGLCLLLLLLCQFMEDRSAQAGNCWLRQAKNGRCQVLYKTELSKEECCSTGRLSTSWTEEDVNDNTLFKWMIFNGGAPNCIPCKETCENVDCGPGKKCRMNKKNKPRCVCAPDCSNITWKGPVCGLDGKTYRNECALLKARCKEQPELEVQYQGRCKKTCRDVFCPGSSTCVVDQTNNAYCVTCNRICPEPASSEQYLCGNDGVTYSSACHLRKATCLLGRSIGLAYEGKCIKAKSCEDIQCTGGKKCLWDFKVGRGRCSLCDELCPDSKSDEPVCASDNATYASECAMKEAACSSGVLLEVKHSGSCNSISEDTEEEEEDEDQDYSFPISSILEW
Luciferin 4-monooxygenase (Photinus pyralis), sequence (P08659 whole entry, looked up): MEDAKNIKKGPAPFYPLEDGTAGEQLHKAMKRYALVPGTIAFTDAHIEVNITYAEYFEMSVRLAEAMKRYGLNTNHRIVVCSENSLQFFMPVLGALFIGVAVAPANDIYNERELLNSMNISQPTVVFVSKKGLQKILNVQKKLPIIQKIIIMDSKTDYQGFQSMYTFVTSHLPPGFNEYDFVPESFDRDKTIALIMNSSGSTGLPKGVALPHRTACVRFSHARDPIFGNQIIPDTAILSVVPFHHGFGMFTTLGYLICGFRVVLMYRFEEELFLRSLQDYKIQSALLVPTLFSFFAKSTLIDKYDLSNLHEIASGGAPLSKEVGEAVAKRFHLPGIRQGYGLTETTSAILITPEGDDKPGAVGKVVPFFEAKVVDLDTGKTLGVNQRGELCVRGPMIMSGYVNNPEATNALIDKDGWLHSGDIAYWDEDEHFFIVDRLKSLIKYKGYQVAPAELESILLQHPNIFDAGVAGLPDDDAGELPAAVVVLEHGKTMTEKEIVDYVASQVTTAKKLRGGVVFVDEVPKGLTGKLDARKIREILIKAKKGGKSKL

Q: For `[N-]=[N+]=Nc1ccccc1[C@H]1OC(c2ccc(OCCCO)cc2)=N[C@@]1(Cc1ccccc1)C(=O)NCCN1CCOCC1`, which composite z-score [1] is on record?
A: The composite z-score was 1.65.

Q: And the composite z-score [2]?
A: The composite z-score was 1.23.

Q: And the composite z-score [3]?
A: The composite z-score was 0.309.

Q: What about the composite z-score [4] of the same molecule?
A: Its composite z-score is 0.996.

Q: What about the composite z-score [5] of the same molecule?
A: Its composite z-score is 1.21.

Q: What about the composite z-score [6] of the same molecule?
A: Its composite z-score is 0.989.

Q: What about the z-score [7] of the same molecule?
A: Its z-score is 2.49.

Q: What about the composite z-score (Lefty1) of the same molecule?
A: The composite z-score was 0.624.

Q: What about the composite z-score [8] of the same molecule?
A: Its composite z-score is 1.2.

Q: What about the z-score [9] of the same molecule?
A: Its z-score is -4.32 (inactive).

Q: And the composite z-score [10]?
A: Its composite z-score is 1.47.

Q: And the z-score [11]?
A: The z-score was -3.37 (inactive).

Q: And the z-score [12]?
A: The z-score was -0.395 (inactive).

Q: What about the z-score [13] of the same molecule?
A: The z-score was -0.697 (inactive).

Q: What about the z-score [14] of the same molecule?
A: Its z-score is -1.62 (inactive).

Q: And the composite z-score [15]?
A: The composite z-score was 1.32.

Q: And the composite z-score [16]?
A: The composite z-score was 0.936.

Q: What about the composite z-score (Torsin-1A (Homo sapiens) [17]) of the same molecule?
A: Its composite z-score is 0.596.

Q: What about the composite z-score (Torsin-1A (Homo sapiens) [18]) of the same molecule?
A: Its composite z-score is 0.0723.

Q: What about the composite z-score [19] of the same molecule?
A: Its composite z-score is 1.44.

Q: For `COC(=O)[C@@]1(Cc2ccccc2)[C@H]2c3cc(C(=O)N(C)C)n(Cc4ccc(C)o4)c3C[C@H]2CN1C(=O)c1ccccc1`, which composite z-score [1] is on record?
A: The composite z-score was 2.6.

Q: What about the composite z-score [2] of the same molecule?
A: The composite z-score was 1.21.

Q: And the composite z-score [3]?
A: Its composite z-score is 1.73.

Q: And the composite z-score [4]?
A: Its composite z-score is 0.705.

Q: What about the composite z-score [5] of the same molecule?
A: The composite z-score was 0.764.

Q: What about the composite z-score [6] of the same molecule?
A: Its composite z-score is 0.188.

Q: What about the z-score [7] of the same molecule?
A: Its z-score is -0.0901.

Q: And the composite z-score (Lefty1)?
A: Its composite z-score is -0.566.

Q: And the composite z-score [8]?
A: The composite z-score was 1.26.

Q: And the z-score [9]?
A: The z-score was 0.429 (inactive).

Q: And the composite z-score [10]?
A: The composite z-score was 1.28.

Q: What about the z-score [11] of the same molecule?
A: Its z-score is -4.01 (inactive).

Q: What about the z-score [12] of the same molecule?
A: Its z-score is -0.142 (inactive).

Q: What about the z-score [13] of the same molecule?
A: The z-score was -0.185 (inactive).

Q: And the z-score [14]?
A: The z-score was 0.2 (inactive).

Q: What about the composite z-score [15] of the same molecule?
A: Its composite z-score is 2.31.

Q: What about the composite z-score [16] of the same molecule?
A: Its composite z-score is 1.44.

Q: What about the composite z-score (Torsin-1A (Homo sapiens) [17]) of the same molecule?
A: The composite z-score was 0.125.

Q: What about the composite z-score (Torsin-1A (Homo sapiens) [18]) of the same molecule?
A: The composite z-score was 0.751.

Q: And the composite z-score [19]?
A: The composite z-score was 0.406.

Q: Which results are given for `[N-]=[N+]=Nc1ccccc1C[C@@]1(C(N)=O)N=C(c2ccc(OCCCO)cc2)O[C@@H]1c1ccccc1N=[N+]=[N-]`?
A: composite z-score [1]: 1.76; composite z-score [2]: 1.23; composite z-score [3]: 0.0444; composite z-score [4]: 0.637; composite z-score [5]: 0.062; composite z-score [6]: -0.0354; z-score [7]: -0.498; composite z-score (Lefty1): -0.37; composite z-score [8]: 0.0911; z-score [9]: -4.2 (inactive); composite z-score [10]: 0.351; z-score [11]: -5.17 (inactive); z-score [12]: -0.0225 (inactive); z-score [13]: -0.207 (inactive); z-score [14]: -1.89 (inactive); composite z-score [15]: 0.823; composite z-score [16]: 0.258; composite z-score (Torsin-1A (Homo sapiens) [17]): 0.252; composite z-score (Torsin-1A (Homo sapiens) [18]): 0.789; composite z-score [19]: -0.535

Q: Which composite z-score [1] does the source give for `NC(=O)NCC#Cc1ccc2c(c1)[C@]1(C(=O)N2)[C@H](c2ccccc2OCCO)N2[C@H](c3ccccc3)[C@H](c3ccccc3)OC(=O)[C@H]2[C@@H]1C(=O)NC[C@H](O)c1ccccc1` here?
A: The composite z-score was 1.1.

Q: And the composite z-score [2]?
A: Its composite z-score is -0.28.

Q: What about the composite z-score [3] of the same molecule?
A: The composite z-score was 0.183.

Q: What about the composite z-score [4] of the same molecule?
A: The composite z-score was 0.699.

Q: And the composite z-score [5]?
A: Its composite z-score is 0.109.

Q: And the composite z-score [6]?
A: The composite z-score was -0.751.

Q: What about the z-score [7] of the same molecule?
A: The z-score was -0.203.

Q: And the composite z-score (Lefty1)?
A: The composite z-score was -0.0823.

Q: What about the composite z-score [8] of the same molecule?
A: The composite z-score was 0.91.

Q: What about the z-score [9] of the same molecule?
A: Its z-score is 0.896 (inactive).

Q: What about the composite z-score [10] of the same molecule?
A: Its composite z-score is -0.287.

Q: And the z-score [11]?
A: The z-score was -2.62 (inactive).

Q: And the z-score [12]?
A: The z-score was 0.129 (inactive).

Q: And the z-score [13]?
A: Its z-score is 0.0384 (inactive).

Q: And the z-score [14]?
A: Its z-score is -0.278 (inactive).

Q: What about the composite z-score [15] of the same molecule?
A: Its composite z-score is 0.83.

Q: What about the composite z-score [16] of the same molecule?
A: Its composite z-score is -0.101.

Q: And the composite z-score (Torsin-1A (Homo sapiens) [17])?
A: Its composite z-score is 0.142.

Q: What about the composite z-score (Torsin-1A (Homo sapiens) [18]) of the same molecule?
A: The composite z-score was -0.487.

Q: What about the composite z-score [19] of the same molecule?
A: The composite z-score was -0.174.

Q: Which composite z-score [1] does the source give for `C=C[C@H](C)[C@H](OC(=O)Nc1ccc(SC)cc1)c1ccc(OCCO)cc1` here?
A: Its composite z-score is 0.677.

Q: What about the composite z-score [2] of the same molecule?
A: The composite z-score was 1.05.

Q: And the composite z-score [3]?
A: Its composite z-score is 0.0085.

Q: And the composite z-score [4]?
A: Its composite z-score is 0.519.

Q: And the composite z-score [5]?
A: Its composite z-score is 0.376.

Q: What about the composite z-score [6] of the same molecule?
A: The composite z-score was 1.2.

Q: What about the z-score [7] of the same molecule?
A: Its z-score is -1.38.

Q: What about the composite z-score (Lefty1) of the same molecule?
A: The composite z-score was 0.427.

Q: What about the composite z-score [8] of the same molecule?
A: Its composite z-score is 1.07.

Q: What about the z-score [9] of the same molecule?
A: Its z-score is -7.94 (inactive).

Q: And the composite z-score [10]?
A: Its composite z-score is 0.448.

Q: What about the z-score [11] of the same molecule?
A: Its z-score is -3.53 (inactive).

Q: What about the z-score [12] of the same molecule?
A: Its z-score is 0.0722 (inactive).

Q: And the z-score [13]?
A: Its z-score is 7.78 (inactive).

Q: And the z-score [14]?
A: Its z-score is 1.58 (inactive).

Q: What about the composite z-score [15] of the same molecule?
A: Its composite z-score is 0.374.

Q: What about the composite z-score [16] of the same molecule?
A: Its composite z-score is -0.0221.

Q: What about the composite z-score (Torsin-1A (Homo sapiens) [17]) of the same molecule?
A: The composite z-score was 0.766.

Q: What about the composite z-score (Torsin-1A (Homo sapiens) [18]) of the same molecule?
A: Its composite z-score is 0.937.

Q: What about the composite z-score [19] of the same molecule?
A: The composite z-score was 1.33.
